Sampled rows, rich in hits. Any-hit rate of the full collection: about 5.7%.
hcDAF-12 act: H. contortus DAF-12 nuclear receptor activators, primary screen, cell-based, luminescence, HEK293, lit1-tk-luc reporter; HEK293 hcDAF-12 lit1-tk-luc reporter; 0% DMSO, 100% Δ7-dafachronic acid; activation, % at 6.8 µM; AID 652067, 2013; hit rate 1.4% among 370,000;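 active = activation above the mean of all tested compounds plus 3 SD, cut at about 5.5% in these data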;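 note: 100% = response to 3 µM Δ7-dafachronic acid high control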
hgDAF12 agonist: H. glycines DAF-12 receptor agonists, primary screen, cell-based, luminescence, HEK293, GAL4 fusion, UAS-luciferase; Nuclear hormone receptor DAF-12 (Heterodera glycines), GAL4 fusion; HEK293 GAL4-hgDAF12 UAS-luciferase reporter, agonist luminescence; normalized to butyrate control; activation, % at 6.8 µM; hit rate 1.8% among 370,000; AID 687014, 2013;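 active = activation above a cutoff set at the mean of all screened compounds plus 3 SD, cut at about 10% in these data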;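 note: 0% = DMSO wells and 100% = sodium butyrate wells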
DAX1 inh-1: DAX1 (NR0B1) inhibitors, primary screen, cell-based, HEK293, Gal4-DAX1, luciferase luminescence; AID 504766, 2011; HEK293 Gal4-DAX1 luciferase reporter; inhibition, % at 6.75 µM; Nuclear receptor subfamily 0 group B member 1 (Homo sapiens), P51843; hit rate 0.99% among 340,000;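 active = inhibition above the mean over all tested compounds plus 3 SD, cut at about 4.2% in these data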;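 note: 0% = DAX1-transfected cells with DMSO and 100% = empty-vector control cells with DMSO; inhibition shows as a rise in luminescence from relieved DAX1 repression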
AHR act: AHR activators, primary screen, cell-based, luminescence, luciferase reporter, human. Aryl hydrocarbon receptor (Homo sapiens), P35869. AHR-responsive luciferase reporter cells. activation, % at 5 µM. hit rate 2.5% among 320,000. AID 2796, 2010; in the data active = activation above about 47%;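 note: 0% = vehicle wells and 100% = reference agonist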
ssDAF-12 act: S. stercoralis DAF-12 nuclear receptor activators, primary screen, cell-based, luminescence, HEK293, GRIP1 co-expression, lit1-tk-luc; hit rate 1% among 370,000; activation, % at 6.8 µM; HEK293 ssDAF-12/GRIP1 lit1-tk-luc reporter; % of 3 µM dafachronic acid response; Nuclear hormone receptor DAF-12 (Strongyloides stercoralis);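 active = activation above the mean over all tested compounds plus 3 SD, cut at about 0.9% in these data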;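 note: 0% = DMSO-only wells and 100% = 3 µM delta7-dafachronic acid wells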
DAX1 inh-2: DAX1 (NR0B1) inhibitors on StAR promoter, primary screen, cell-based, luminescence, SF-1 (NR5A1), full-length DAX-1; HEK293T StAR-luciferase reporter, SF-1/DAX-1 repression relief; hit rate 1.1% among 370,000; inhibition, % at 6.8 µM;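 active = inhibition above the mean over all tested compounds plus 3 SD, cut at about 3.6% in these data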;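 note: 0% = DAX-1 cells with DMSO and 100% = cells lacking DAX-1 with DMSO; higher inhibition means more luminescence from relief of DAX-1 repression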
DAX1 inh confirm: DAX1 (NR0B1) inhibitors relieving SF-1 repression, confirmation, cell-based, luminescence, HEK293T, full-length DAX-1, SF-1 activated StAR promoter; shares compounds with DAX1 inh-2; HEK293T StAR-promoter luciferase reporter, SF-1/DAX-1 repression; inhibition, % at 6.8 µM; hit rate 87% among 2,400;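 active = inhibition above the average of every tested compound plus 3 SD, cut at about 3.8% in these data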;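 note: 0% = DAX-1 cells with DMSO and 100% = no DAX-1 control cells with DMSO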
SF1 AF2mut Luc: StAR reporter signal changes without DAX1, counter-screen for DAX1 inhibitor project, cell-based, luminescence, AF-2 mutant SF-1, transactivation; AID 652136, 2013; HEK293 StAR-luciferase, SF-1 AF2 mutant; inhibition, % at 6.8 µM; shares compounds with DAX1 inh-2; hit rate 78% among 2,400;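 active = inhibition above the mean of all tested compounds plus 3 SD, cut at about 3% in these data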;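 note: 0% = DAX-1 transfected cells with DMSO and 100% = cells without DAX-1 with DMSO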
hgDAF12 conf: H. glycines DAF-12 receptor agonists, confirmation, cell-based, luminescence, HEK293, GAL4-LBD fusion; AID 743050, 2013; shares compounds with hgDAF12 agonist; HEK293 GAL4-hgDAF12 luciferase reporter, agonist mode; percent of butyrate response; hit rate 80% among 3,300; activation, % at 6.8 µM;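 active = mean activation over triplicate wells above the hit cutoff derived from the earlier primary screen, cut at about 11% in these data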;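 note: 0% = DMSO low control and 100% = 2 mM sodium butyrate high control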
LXRb DAF12 ctr: LXR agonists, Gal4 luciferase reporter, confirmation, counter-screen for hgDAF-12 agonist project, cell-based, luminescence, HEK293, H. glycines campaign. shares compounds with hgDAF12 agonist. 24 h. activation, % at 6.8 µM. 3,300 tested, under 10 active. AID 743051, 2013;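 active = mean activation of the triplicate above a set limit carried over from the primary screen, none filed active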
* hit, by the source's call.

`CCCC(=O)Nc1nc(-c2ccc3c(c2)OCCO3)cs1` gave hcDAF-12 act 3.8, hgDAF12 agonist 14.1*, DAX1 inh-1 3.1, AHR act 25.8, ssDAF-12 act -0.5, DAX1 inh-2 5.6*, DAX1 inh confirm 6.5*, SF1 AF2mut Luc 4.8*, hgDAF12 conf 10.9* and LXRb DAF12 ctr 0.6.
Screening CON/C=N/C(=S)Nc1ncc(C(F)(F)F)cc1Cl returned hcDAF-12 act -0.9, hgDAF12 agonist -1.7, DAX1 inh-1 0.6, AHR act 11.5, ssDAF-12 act -1.3 and DAX1 inh-2 -0.2.
For O=C(Nc1cccc(Cl)c1)Nc1nc(-c2ccccc2)cs1 the results were hcDAF-12 act -1.4, hgDAF12 agonist 4.3, DAX1 inh-1 -0.8, AHR act 16.6, ssDAF-12 act -1.0 and DAX1 inh-2 -0.1.
OC(CNCCc1ccc(C(F)(F)F)cc1)COC(c1ccccc1)c1ccccc1 (stereo not drawn) was read as hcDAF-12 act 0.5, hgDAF12 agonist -0.9, DAX1 inh-1 -0.1, AHR act 5.2, ssDAF-12 act -1.1 and DAX1 inh-2 0.0.
`CN1CCN(c2ccc(-c3cccc(NC(=O)COc4ccc(Cl)cc4)c3)nn2)CC1` gave hcDAF-12 act 3.5, hgDAF12 agonist 14.0*, DAX1 inh-1 1.3, AHR act 2.0, ssDAF-12 act 0.6, DAX1 inh-2 7.9*, DAX1 inh confirm 4.5*, SF1 AF2mut Luc 2.3, hgDAF12 conf 10.0 and LXRb DAF12 ctr 0.7.
Screening COC(=O)[C@]12C[C@H](CC(=O)NCc3cccs3)C(=O)N(CCC3=CCCCC3)C1=C[C@H](C(C)C)O[C@@H]2C1CC1 returned hcDAF-12 act 1.1, hgDAF12 agonist 2.8, ssDAF-12 act -1.6 and DAX1 inh-2 -1.2.
For COC(=O)c1ccc2[nH]ccc2c1 the results were hcDAF-12 act -0.2, hgDAF12 agonist 0.4, DAX1 inh-1 0.4, AHR act 2.7, ssDAF-12 act -1.1 and DAX1 inh-2 0.5.
